Among all 310,000 compounds or so, about 14,000 (4.5%) showed an effect of 50% or more. The effect is printed as a negative number. Shown is part of a subset that was picked to be rich in strong results.
Each compound was assayed against human ether-à-go-go-related gene (hERG) potassium channel (human, UniProt Q12809) (assay: primary screen, population patch clamp on CHO cells stably expressing hERG; higher = less effect of the substance).
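Note: peak tail current of the secondary pulse compared with the same well before compound.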

Sequence of human ether-à-go-go-related gene (hERG) potassium channel (Q12809 whole entry, looked up): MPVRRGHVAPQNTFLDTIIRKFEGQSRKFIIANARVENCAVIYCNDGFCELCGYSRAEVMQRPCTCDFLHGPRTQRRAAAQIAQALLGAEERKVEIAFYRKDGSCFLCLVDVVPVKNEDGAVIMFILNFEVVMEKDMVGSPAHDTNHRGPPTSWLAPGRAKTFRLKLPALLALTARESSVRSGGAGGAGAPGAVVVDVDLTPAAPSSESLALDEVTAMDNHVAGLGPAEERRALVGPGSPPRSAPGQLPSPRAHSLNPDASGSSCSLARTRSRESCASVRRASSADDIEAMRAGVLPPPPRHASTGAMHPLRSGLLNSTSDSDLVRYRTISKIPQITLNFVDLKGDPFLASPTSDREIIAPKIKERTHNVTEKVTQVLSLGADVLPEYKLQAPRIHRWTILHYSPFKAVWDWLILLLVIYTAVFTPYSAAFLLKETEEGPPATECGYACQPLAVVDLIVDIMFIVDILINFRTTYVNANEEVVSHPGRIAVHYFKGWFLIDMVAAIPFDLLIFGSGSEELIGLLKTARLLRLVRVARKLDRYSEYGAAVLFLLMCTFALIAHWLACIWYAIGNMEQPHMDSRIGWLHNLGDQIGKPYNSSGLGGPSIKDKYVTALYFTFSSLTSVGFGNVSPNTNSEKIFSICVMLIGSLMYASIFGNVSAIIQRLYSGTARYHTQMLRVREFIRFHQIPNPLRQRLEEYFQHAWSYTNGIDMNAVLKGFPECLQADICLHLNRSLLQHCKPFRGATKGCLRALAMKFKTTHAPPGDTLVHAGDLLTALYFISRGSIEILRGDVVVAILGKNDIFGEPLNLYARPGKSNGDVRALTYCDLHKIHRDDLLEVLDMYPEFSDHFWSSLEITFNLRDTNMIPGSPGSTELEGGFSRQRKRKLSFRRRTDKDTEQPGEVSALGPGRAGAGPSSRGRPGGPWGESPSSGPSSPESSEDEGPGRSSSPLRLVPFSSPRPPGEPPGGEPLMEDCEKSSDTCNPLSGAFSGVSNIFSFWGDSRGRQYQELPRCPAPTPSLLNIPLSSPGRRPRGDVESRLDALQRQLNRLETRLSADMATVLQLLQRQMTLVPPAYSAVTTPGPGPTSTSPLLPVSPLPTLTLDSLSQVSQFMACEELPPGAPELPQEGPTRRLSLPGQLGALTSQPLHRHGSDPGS

Compound | hERG current change (%, negative = inhibition) at 10uM [%]
OC(COc1cccc2ccccc12)CN1CCN(c2ccc(Cl)cc2)CC1 (stereo not drawn) | -3.42
Oc1c(Br)cc(C2N=C(c3ccccc3Cl)NO2)cc1Br (stereo not drawn) | -2.5
CC(=O)c1cc(-c2ccccc2)n(CCC(=O)NC2CCCC2)c1C | 0.876
CCn1c(/C=C/Nc2ccccc2)[n+](CC)c2ccc(Cl)cc21.[I-] | -78.6
Cc1occc1C(=O)NNC(=O)c1ccccc1F | 13
Cc1ccc(Cl)c(OCCN2CCc3ccccc3C2)c1.Cl | -9.17
COC(=O)c1c(N)sc(C(C)=O)c1C | 0.466
COc1ccc([N+](=O)[O-])cc1C(=O)NC1CCN(Cc2ccccc2)CC1.Cl.O | -55.3
O=C(/C=C/c1ccco1)N1CCN(S(=O)(=O)/C=C/c2ccccc2)CC1 | -45
O=C1C(c2ccc(F)cc2)N(C2CCCCC2)C(=O)CN1C1CCCC1 (stereo not drawn) | -34.1
Cc1[nH]c2ccccc2c1/C=N/NC(=O)CNC(=O)Cc1ccccc1 | 15.5
CC1CCCCC1NC(=O)Cn1c(=O)oc2cc(S(=O)(=O)N3CCCC3)ccc21 (stereo not drawn) | 18.8
O=C(COc1ccc([N+](=O)[O-])cc1)N1CCc2ccccc2C1 | -54.5
Cc1cc(C(=O)N/N=C/c2ccc(-c3cccc(Br)c3)o2)n[nH]1 | 12.4
c1ccc(C2Nc3ccccc3-c3nc4ccccc4n32)cc1 (stereo not drawn) | -18.1
O=C(CCN1CCCCC1)Nc1ccc(Cl)cc1C(=O)c1ccccc1 | -72.6
COC(=O)c1ccc(-n2c(C)cc(C(=O)CSc3cccc[n+]3[O-])c2C)cc1 | 21.2
CC(C)CN(CC(C)C)c1ccc(C=C2C(=O)NC(=S)NC2=O)cc1[N+](=O)[O-] | 9.99
Cc1ccc(-c2nnc(SCC(=O)Nc3ccc(S(=O)(=O)N4CCCCCC4)cc3)o2)cc1 | -7.29

Compound | hERG current change (%, negative = inhibition) at 10uM [%]
O=Cc1ccc(OCCCOc2cccc3cccnc23)cc1 | -54.3
N#Cc1nc(-c2ccccc2F)oc1N1CCN(C(=O)c2ccco2)CC1 | -18.2
CCOc1ccc(Nc2nc3c(C)cccc3cc2C#N)cc1 | 4.76
COC(=O)c1ccc([C@H](NC(=O)c2ccco2)[C@]2(C)C[C@H]2C2CCCCC2)cc1 | 9.14
O=C(O)C1=C[C@@H](c2ccccc2)C[C@@H](OCCCCO)O1 | 8.4
COc1ccc(CN2C(=O)Cc3c2nc(N)c2c(N)nc(N4CCOCC4)c(C#N)c32)cc1 | -36.8
CCOC(=O)C1CCCCN1Cc1cccc(C(F)(F)F)c1 (stereo not drawn) | 6.43
COc1ccc(N2CC(O)(c3ccc(F)cc3)[N+]3=C2CCCC3)cc1.[Br-] (stereo not drawn) | -3.37
CC(=O)c1c(O)cc(C)n(Nc2nc(C)cc(C)n2)c1=O | 1.83
CCCC(CCC(=O)Nc1cccc([N+](=O)[O-])c1)C(=O)O (stereo not drawn) | -0.0899
CC(C)CN1CCC(=O)N(CCSc2ccccc2)CC1 | -15.4
CC(CCc1ccc(O)cc1)NC(c1ccccc1)c1ccc(Cl)cc1 (stereo not drawn) | -14.3
CC(=O)c1nc2ccccc2n1S(=O)(=O)c1ccc(C)cc1 | 17.3
CCC(Sc1nc(-c2ccccc2)c(C#N)c(=O)[nH]1)C(=O)Nc1nnc(C)s1 (stereo not drawn) | 1.73
Cc1ccc(CN2CCN(/N=C/c3ccc(O)c(O)c3)CC2)cc1 | -21.7
COc1cc(CNCc2ccccn2)ccc1OCc1cccc(Cl)c1.Cl | -54
CCN(CC)CCn1c(NCc2ccc(OC)cc2)nc2ccccc21 | -65.5
O=C(Nc1ccc2c(c1)CCC2)Nc1ccc(F)cc1F | 15.5
Cc1cc2cc(C(c3nnnn3C3CCCC3)N(Cc3cccnc3)Cc3ccco3)c(=O)[nH]c2cc1C (stereo not drawn) | -24.3

Compound | hERG current change (%, negative = inhibition) at 10uM [%]
CN(C)CCNC(=O)c1cc(Sc2ccc(F)cc2)nc2ccccc12 | -72.5
COc1ccc(CN(C(=O)CN2C(=O)c3ccccc3S2(=O)=O)C(C(=O)NCC2CCCO2)c2ccco2)cc1 (stereo not drawn) | -4.57
CCOC(=O)C1CCN(Cc2nc(-c3ccc(OC)c(OC)c3)no2)CC1 | 2.83
Cc1ccc(-c2nnc(N3CCN(C(=O)CN4CCOCC4)CC3)c3ccccc23)cc1 | -31.5
O=C(/C=C/c1ccc(F)cc1)NC(=S)Nc1ccccc1C(=O)NC1CCCCC1 | 2.56
O=C(NCCN1CCOCC1)c1cc(-c2cccc(Cl)c2)on1 | -4.73
COC(=O)C1=C(C)N(Cc2ccccc2)C(=NCC(C)C)N[C@H]1c1ccccc1 | -55.9
O=C(NC1CCCC1)C(c1cccs1)N(C(=O)c1ccco1)c1ccc2c(c1)OCO2 (stereo not drawn) | -33.5
CCN(CC)CCn1c(=S)[nH]c2cc(C(=O)NCc3ccc(C)cc3)ccc2c1=O | -57.9
Cc1cc(-c2nnc(CCC(=O)NCc3ccc(F)c(F)c3)o2)no1 | 2.95
COc1ccc(OCCOCCOc2ccc(C)cc2[N+](=O)[O-])cc1 | -22.4
COc1ccc(CNc2ccc3c(c2)nc(C)n3C)cc1OC | -17.1
Fc1ccc(C(CCNCc2ccccn2)c2ccc(Cl)cc2)cc1 (stereo not drawn) | -77.5
CCC(=O)Nc1cccc(C(=O)/C=C/c2cccs2)c1 | -3.34
CC(C)=CCCC1=CCC(/C=N/NC(N)=O)C(C)C1 (stereo not drawn) | 9
O=C(Nc1cccc(C(F)(F)F)c1)c1csc(-c2ccncc2)n1 | -68.6
CCOC(=O)Cn1c(S(=O)(=O)Cc2ccc(F)cc2)nc(-c2ccccc2)c1-c1ccccc1 | -7.15
C=CCn1c(SCC(=O)NCCc2ccccc2)nc2c([nH]c3ccccc32)c1=O | -3.29
COC(=O)C1C(=O)C2=C(CC1C)NC(=O)CC2c1cccc(C)c1 (stereo not drawn) | -12.6
